Drawing on ChEMBL document CHEMBL4296182, “CO-ADD screening of NIH NCI Diversity Set V”, this text covers Inhibition for 25 molecules.

The structures appear in SMILES notation. For part of these data: Results with a measured potency or affinity are listed apart.

The subject of one assay is Staphylococcus aureus. The assay can be described thus: Antibacterial activity against Staphylococcus aureus MRSA ATCC 43300 (CO-ADD:GP_020); MIC in CAMBH media using NBS plates, by Resazurin F(560/590). Type of assay: functional. The note with it: Concentration 20 uM, ASSAY_TEST Inhibition of Bacterial Growth, detection method Resazurin, Fluorescence (ex560/em590), MEDIA CAMHB, plate type 384well, CORNING #3640, time 18 hr. On the technique in general: The colour change of resazurin is a common sign of viable cells or microbes.

The next assay concerns Acinetobacter baumannii. The assay can be described thus: Antibacterial activity against Acinetobacter baumannii ATCC 19606 (CO-ADD:GN_034); MIC in CAMBH media using NBS plates, by Resazurin F(560/590). It is filed as functional. The note with it: Concentration 20 uM, ASSAY_TEST Inhibition of Bacterial Growth, detection method Resazurin, Fluorescence (ex560/em590), MEDIA CAMHB, plate type 384well, CORNING #3640, time 18 hr.

The test system of the next assay is Escherichia coli. The assay can be described thus: Antibacterial activity against Escherichia coli ATCC 25922 (CO-ADD:GN_001); MIC in CAMBH media using NBS plates, by Resazurin F(560/590). The note with it: Concentration 20 uM, ASSAY_TEST Inhibition of Bacterial Growth, detection method Resazurin, Fluorescence (ex560/em590), MEDIA CAMHB, plate type 384well, CORNING #3640, time 18 hr. Type of assay: functional.

The next assay deals with Klebsiella pneumoniae. The note with it: Concentration 20 uM; ASSAY_TEST Inhibition of Bacterial Growth; detection method Absorption (OD600); MEDIA CAMHB; plate type 384well; NBS; CORNING #3640; time 18 hr.
In another assay the test system is Candida albicans. The note with it: 20 µM.
Another assay concerns Cryptococcus neoformans. The note with it: Concentration 20 uM; ASSAY_TEST Inhibition of Fungal Growth; detection method Resazurin; Absorption (OD600-OD570); plate type 384well; NBS; CORNING #3640.

Usually Inhibition stands for the relative decrease from the control value, in per cent. As to `O=C1c2ccccc2C(=Cc2cccnc2)c2ccccc21`, the Inhibition was 8.79% in the assay with Staphylococcus aureus; -7.39% in the assay on Acinetobacter baumannii; 6.86% with Escherichia coli; 10.23% with Klebsiella pneumoniae; 9.01% with Candida albicans; -9.38% in the assay with Cryptococcus neoformans.
As to `CCCCNc1nc(N)ncc1[N+](=O)[O-]`, the Inhibition in the assay on Staphylococcus aureus was 5.28%; in the assay with Acinetobacter baumannii, -8.97%; with Escherichia coli it was 14%; with Klebsiella pneumoniae, 10.57%; in the assay on Candida albicans it was 8.4%; in the assay on Cryptococcus neoformans, -15.62%.
For `O=C1c2ccccc2C(=O)N1c1nc[nH]n1`, the Inhibition in the assay on Staphylococcus aureus was 4.45%; with Acinetobacter baumannii, -18.59%; in the assay with Escherichia coli, 12.38%; in the assay on Klebsiella pneumoniae, 0.02%; with Candida albicans, -0.21%; with Cryptococcus neoformans, -4.67%.
In the case of `O=C(O)c1nc2nc(Cl)c(Cl)nc2[nH]1`, the Inhibition was -9.71% in the assay on Staphylococcus aureus; 8.37% in the assay on Acinetobacter baumannii; 0.88% with Escherichia coli; 10.97% in the assay on Klebsiella pneumoniae; 3.92% in the assay with Candida albicans; -11.32% with Cryptococcus neoformans.
Regarding `N#CCc1cnc2ccccc2n1`, the Inhibition in the assay with Staphylococcus aureus is 13.21%; with Acinetobacter baumannii it was -15.61%; with Escherichia coli, 3.75%; with Klebsiella pneumoniae, 2.07%; in the assay with Candida albicans, -2.07%; in the assay with Cryptococcus neoformans it was -9.92%.
`S=C(Nc1ccccc1)c1ccccn1`: the Inhibition is 3.41% with Staphylococcus aureus; -5.82% with Acinetobacter baumannii; 1.02% with Escherichia coli; 19.37% with Klebsiella pneumoniae; 25.9% in the assay with Candida albicans; -3.26% in the assay on Cryptococcus neoformans.
With `O=C(c1ccccc1)c1ccc[nH]1`, the Inhibition in the assay on Staphylococcus aureus was -0.8%; in the assay on Acinetobacter baumannii it was -3.74%; in the assay on Escherichia coli, -15.34%; in the assay with Klebsiella pneumoniae, 11.78%; in the assay with Candida albicans it was 2.09%; in the assay with Cryptococcus neoformans, 18.91%.
Regarding `O=C(NC(=S)Nc1cccc(O)c1)c1ccco1`, the Inhibition in the assay with Staphylococcus aureus is 2.34%; in the assay with Acinetobacter baumannii it was -0.89%; in the assay with Escherichia coli, 12.02%; with Klebsiella pneumoniae it was -1.93%; in the assay on Candida albicans, 0.31%; with Cryptococcus neoformans it was -18.75%.
On to `O=C(N(c1ccccc1)c1ccccc1)N(c1ccccc1)c1ccccc1`, for which the Inhibition in the assay with Staphylococcus aureus was 13.33%; in the assay with Acinetobacter baumannii, 0.28%; in the assay on Escherichia coli, 8.76%; in the assay on Klebsiella pneumoniae, 13.27%; with Candida albicans it was 9.21%; in the assay on Cryptococcus neoformans, -13.12%.
As for `CC(C)(C)n1nc(C2CC2)cc1NC(=O)Nc1ccccc1`, the Inhibition in the assay on Staphylococcus aureus was 5.22%; with Acinetobacter baumannii it was -11.36%; in the assay on Escherichia coli, 8.62%; in the assay with Klebsiella pneumoniae, 7.92%; in the assay with Candida albicans, 1.47%; with Cryptococcus neoformans, -6.02%.
For the molecule `CNc1ncnc2c1cnn2C1CCCCO1` (stereo not given), the Inhibition was 3.48% in the assay with Staphylococcus aureus; -13.53% in the assay with Acinetobacter baumannii; 9.64% in the assay with Escherichia coli; 6.75% with Klebsiella pneumoniae; -2.26% in the assay with Candida albicans; -11.76% in the assay on Cryptococcus neoformans.
Turning to `CC(=O)[C@H]1CC[C@H]2[C@@H]3CCC4=CC(=O)CC[C@]4(C)[C@@]3(F)[C@@H](O)C[C@]12C`, the Inhibition in the assay on Staphylococcus aureus was 0.89%; in the assay on Acinetobacter baumannii, -16.68%; with Escherichia coli, 9.76%; with Klebsiella pneumoniae, 7.06%; with Candida albicans, 0.8%; with Cryptococcus neoformans, -7.75%.
Take `O=[N+]([O-])c1ccc(Cn2cnc3c(O)ncnc32)cc1`: the Inhibition in the assay with Staphylococcus aureus was 10.19%; in the assay with Acinetobacter baumannii, 8.82%; with Escherichia coli, 7.89%; in the assay with Klebsiella pneumoniae, 11.73%; with Candida albicans it was 2.42%; in the assay on Cryptococcus neoformans, -11.97%.
On to `Cc1ccc(S(=O)(=O)Oc2cc(N)c3c(n2)CCC3)cc1`, for which the Inhibition in the assay with Staphylococcus aureus is 2.13%; in the assay on Acinetobacter baumannii it was -12.3%; with Escherichia coli, 7.8%; in the assay with Klebsiella pneumoniae it was 9.4%; in the assay on Candida albicans it was 1.38%; with Cryptococcus neoformans it was -7.75%.
As for `O=C(O)Cc1ccc(/N=N/c2c(O)c(C(=O)O)cc3ccccc23)cc1`, the Inhibition with Staphylococcus aureus is 6.99%; in the assay with Acinetobacter baumannii it was 6.89%; with Escherichia coli, 1.22%; in the assay on Klebsiella pneumoniae, 11.34%; in the assay with Candida albicans it was -4.81%; in the assay with Cryptococcus neoformans, -5.37%.
Take `Nc1ccccc1-c1nc2cnccc2[nH]1`: the Inhibition in the assay with Staphylococcus aureus was 12.51%; with Acinetobacter baumannii, -12.24%; in the assay with Escherichia coli, 9.24%; in the assay with Klebsiella pneumoniae, 2.75%; with Candida albicans, -2.69%; in the assay on Cryptococcus neoformans, -6.41%.
As for `Cc1nc(S)nc(O)c1Cc1c(O)ccc2ccccc12`, the Inhibition was -11.57% in the assay on Staphylococcus aureus; -9.92% in the assay on Acinetobacter baumannii; 5.55% in the assay with Escherichia coli; 6.39% in the assay with Klebsiella pneumoniae; 20.9% in the assay with Candida albicans; -9.2% with Cryptococcus neoformans.
Consider `CN1CCc2ccccc2C1Cc1ccccc1NC(=O)c1sc2ccccc2c1Cl` (stereo not given), for which the Inhibition in the assay on Staphylococcus aureus is 1.84%; with Acinetobacter baumannii it was -6.84%; in the assay with Escherichia coli it was 0.33%; in the assay on Klebsiella pneumoniae, 11.11%; in the assay with Candida albicans, 2.39%; with Cryptococcus neoformans it was -3.5%.
Turning to `Oc1cc(CNC2CCCCC2)c(O)cc1CNC1CCCCC1`, the Inhibition in the assay on Staphylococcus aureus is 1.43%; in the assay with Acinetobacter baumannii, -9.92%; in the assay on Escherichia coli, 2.36%; with Klebsiella pneumoniae it was 11.38%; in the assay on Candida albicans, 5.97%; in the assay on Cryptococcus neoformans it was -6.29%.
For `CC(=O)OCCn1c([N+](=O)[O-])cnc1/C=[N+](\[O-])C1CCCCC1`, the Inhibition in the assay with Staphylococcus aureus is 22.69%; in the assay on Acinetobacter baumannii, 11.41%; in the assay with Escherichia coli, 8.05%; with Klebsiella pneumoniae, 25.14%; in the assay on Candida albicans it was 4.46%; with Cryptococcus neoformans, -10.83%.
`COc1ccc(C2C3=C(COC3=O)Oc3cc4c(cc32)OCO4)cc1OC` (stereo not given): the Inhibition is 25.54% in the assay with Staphylococcus aureus; -8.11% with Acinetobacter baumannii; 12.52% in the assay with Escherichia coli; 17.02% in the assay on Klebsiella pneumoniae; 0.53% in the assay on Candida albicans; -1.21% in the assay on Cryptococcus neoformans.
With `O=C(Nc1cccc(Cl)c1)Nn1cnnc1`, the Inhibition is 17.05% in the assay on Staphylococcus aureus; 8.62% with Acinetobacter baumannii; 2.61% in the assay on Escherichia coli; 6% with Klebsiella pneumoniae; 3.98% in the assay on Candida albicans; -3.41% with Cryptococcus neoformans.
With `CC(=O)NC1=C/C(=C\[N+](=O)[O-])C=C1O`, the Inhibition in the assay on Staphylococcus aureus was -1.13%; in the assay with Acinetobacter baumannii, 0.39%; in the assay with Escherichia coli it was 10.35%; in the assay on Klebsiella pneumoniae, 11.59%; in the assay with Candida albicans, 0.53%; with Cryptococcus neoformans, -2.2%.
In the case of `O=C1NCCc2c1[nH]c1ccccc21`, the Inhibition was -13.58% in the assay on Staphylococcus aureus; -2.97% with Acinetobacter baumannii; -11.15% in the assay with Escherichia coli; 6.5% in the assay with Klebsiella pneumoniae; 2.99% in the assay with Candida albicans; -7.2% in the assay on Cryptococcus neoformans.
Regarding `COC(=O)c1cc(C)c(C)cc1NC1OC(CO)C(O)C1O` (stereo not given), the Inhibition is -3.53% in the assay on Staphylococcus aureus; 7.51% in the assay with Acinetobacter baumannii; -12.77% with Escherichia coli; 12.31% in the assay on Klebsiella pneumoniae; 6.05% in the assay on Candida albicans; -3.92% in the assay on Cryptococcus neoformans.
